{"source": "PubChem BioAssay (NCI)", "note": "About 83,000 compounds went through this panel and 20% of them were active in at least one assay; those are over-represented in the sample as a whole.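 Results are percent growth after 48 hours of single-concentration exposure. 100 means growth as in untreated cells, lower positive values show inhibition; negative values down to -100 show cell death.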 Values without a mark were called inactive. Calls of active or inactive are those of the source.", "data": [{"test_system": "NCI-H322M lung", "test": "NCI-60 one-dose screen, 48 h (100 = growth as untreated, 0 = no growth, -100 = all killed)", "conditions": "10 µM unless noted", "experimental": "Growth inhibition of the NCI-H322M human Non-Small Cell Lung tumor cell line is measured as a screen for anti-cancer activity. Cells are grown in 96 well plates and exposed to the test compound for 48 hours. Compounds are tested at a single concentration, which is 10^-5 M for most compounds. The reported endpoint is percent growth (GI% or GIPRCNT), where numbers from 0 - 100% represent growth inhibition, and numbers from -100% - 0 represent cell death. For example, a value of 40 represents 60% growth inhibition. A value of 0 means no net growth occurred over the course of the experiment. A value of -40 indicates 40% of cells at the beginning of the experiment died by the end of the experiment. A value of -100 means all cells are dead at the end of the experiment.\nNCI-60 Human Tumor Cell Lines Screen was performed using the standard one-dose NCI protocol, which is described in more detail at https://dtp.cancer.gov/discovery_development/nci-60/default.htm.\nCompounds with GIPRCNT values below 10 were considered active. Activity score was based on GIPRCNT using the following formula: […]\nScore is 0 for GIPRCNT values of 100 or above, 50 for GIPRCNT values of 0, and 100 for GIPRCNT values of -100.", "values": [{"smiles": "C#CCSc1nnnn1-c1ccccc1", "growth": "98%"}, {"smiles": "NC(=O)NCCO", "growth": "109%"}, {"smiles": "NNC(=O)CCCCl", "growth": "107%"}, {"smiles": "CCCCCC/C=C\\CCCCCCCCCc1cc(O)cc(OC)c1O", "growth": "4.07% (active)"}, {"smiles": "Cc1cc(C)cc(OCC(=O)O)c1", "growth": "95.9%"}, {"smiles": "O=C(O)c1ccccc1Cc1ccc2c(c1)CCCC2", "growth": "99.2%"}, {"smiles": "COc1cccc2c1Cc1ccccc1-2", "growth": "114%"}, {"smiles": "CCCCCCCCCCCCCCCCOc1ccccc1NC(=O)CC(C)=O", "growth": "109%"}, {"smiles": "COC(=O)C1=C(C)C(=O)CC1", "growth": "115%"}, {"smiles": "COC(=O)c1ccccc1C(=O)c1c(C)cc(C)cc1C", "growth": "101%"}, {"smiles": "CC(=O)Oc1c(Cl)cccc1-c1ccccc1", "growth": "92.7%"}, {"smiles": "CCOc1ccncc1[N+](=O)[O-]", "growth": "110%"}, {"smiles": "Cc1onc(-c2ccccc2Cl)c1C(=O)Cl", "growth": "101%"}, {"smiles": "O=[N+]([O-])c1c(O)c(CNCCCO)cc(CNCCCO)c1O", "growth": "99.5%"}, {"smiles": "COc1ccc(/C=N/NC(=O)COCC(=O)N/N=C/c2ccc(OC)cc2)cc1", "growth": "113%"}, {"smiles": "COc1ccc(C2CCCCC2=O)cc1", "note": "(stereo not given)", "growth": "113%"}, {"smiles": "CNc1ccccc1C(=O)N/N=C/C=C/c1ccccc1", "growth": "30.8%"}, {"smiles": "CCCCOC(=O)c1ccc(NC(=O)CCl)cc1", "growth": "93.7%"}, {"smiles": "Clc1cccc(Cl)c1CSc1nc2ccccc2n2cccc12", "growth": "71.8%"}, {"smiles": "CC(C)OCC(CCl)OC(=O)Nc1ccccc1", "note": "(stereo not given)", "growth": "99.4%"}, {"smiles": "OCc1cccnc1", "growth": "106%"}, {"smiles": "CC(C)c1ccc(C(=O)OCCCl)cc1", "growth": "92.7%"}, {"smiles": "Nc1ncnc(Nc2ccccc2)n1", "growth": "104%"}, {"smiles": "CCNCC(C)(C)O", "growth": "98%"}, {"smiles": "CCOC(=O)C(CCC#N)(CCC#N)C(=O)OCC", "growth": "113%"}, {"smiles": "Nc1ccc2c(c1)Cc1cc(N)c(N)cc1-2", "growth": "92%"}, {"smiles": "Nc1nc(Cl)cc(Cl)n1", "growth": "99%"}, {"smiles": "CCC(=O)C1C(=O)c2ccccc2C1=O", "growth": "102%"}, {"smiles": "COc1c(CNC(=O)CCl)cc2[nH]c(C)cc2c1CNC(=O)CCl", "growth": "67.4%"}, {"smiles": "CC(C)(N)CO[C@H]1C[C@H]2CC[C@@]1(C)C2(C)C", "growth": "96.5%"}, {"smiles": "CC1CCC(C(C)(C)[N+](C)(C)C)CC1", "note": "(stereo not given)", "growth": "106%"}, {"smiles": "C#CC(O)c1ccccc1", "note": "(stereo not given)", "growth": "104%"}, {"smiles": "Oc1ccc(N=Cc2ccc(OCc3ccccc3)cc2)cc1", "growth": "93.8%"}, {"smiles": "ON1CCCC1", "growth": "108%"}, {"smiles": "O=S(Cc1ccccc1)/C(=C/NC(=S)Nc1ccccc1)c1ccccc1", "note": "(stereo not given)", "growth": "99.7%"}, {"smiles": "COC(CCCl)c1ccc(Cl)cc1", "note": "(stereo not given)", "growth": "97.5%"}, {"smiles": "Nc1ccn(C2CC(N)C(CO)O2)c(=O)n1", "note": "(stereo not given)", "growth": "96.6%"}, {"smiles": "Cc1ccc(C2CCCCC2)cc1Br", "growth": "99.2%"}, {"smiles": "C=C(OC(C)=O)c1ccccc1", "growth": "113%"}, {"smiles": "C=C1C(=O)C2CCN1CC2", "growth": "99.5%"}]}]}
